# In PubChem BioAssay (EPA / NIEHS):
# Some structures have more than one record in an assay (separate samples or runs), and their calls can disagree. Activity calls are given as the source filed them. How the source made its calls: active means hit-call score of the fitted dose curve at least 0.9, where 1 is the maximum; inactive means score below 0.9.
# Assays:
# [1] = molecular target: Hypoxia-inducible factor 1-alpha (Homo sapiens) (UniProt Q16665); test: ATG_HIF1a_CIS: Attagene CIS-FACTORIAL HepG2 Assay for human Hypoxia Inducible Factor 1 (HIF1A) (AID 2282951); details: HepG2 Attagene cis-factorial HIF1a reporter transcription; actives raise or lower the signal
# Hypoxia-inducible factor 1-alpha (Homo sapiens), sequence (Q16665 whole entry, looked up): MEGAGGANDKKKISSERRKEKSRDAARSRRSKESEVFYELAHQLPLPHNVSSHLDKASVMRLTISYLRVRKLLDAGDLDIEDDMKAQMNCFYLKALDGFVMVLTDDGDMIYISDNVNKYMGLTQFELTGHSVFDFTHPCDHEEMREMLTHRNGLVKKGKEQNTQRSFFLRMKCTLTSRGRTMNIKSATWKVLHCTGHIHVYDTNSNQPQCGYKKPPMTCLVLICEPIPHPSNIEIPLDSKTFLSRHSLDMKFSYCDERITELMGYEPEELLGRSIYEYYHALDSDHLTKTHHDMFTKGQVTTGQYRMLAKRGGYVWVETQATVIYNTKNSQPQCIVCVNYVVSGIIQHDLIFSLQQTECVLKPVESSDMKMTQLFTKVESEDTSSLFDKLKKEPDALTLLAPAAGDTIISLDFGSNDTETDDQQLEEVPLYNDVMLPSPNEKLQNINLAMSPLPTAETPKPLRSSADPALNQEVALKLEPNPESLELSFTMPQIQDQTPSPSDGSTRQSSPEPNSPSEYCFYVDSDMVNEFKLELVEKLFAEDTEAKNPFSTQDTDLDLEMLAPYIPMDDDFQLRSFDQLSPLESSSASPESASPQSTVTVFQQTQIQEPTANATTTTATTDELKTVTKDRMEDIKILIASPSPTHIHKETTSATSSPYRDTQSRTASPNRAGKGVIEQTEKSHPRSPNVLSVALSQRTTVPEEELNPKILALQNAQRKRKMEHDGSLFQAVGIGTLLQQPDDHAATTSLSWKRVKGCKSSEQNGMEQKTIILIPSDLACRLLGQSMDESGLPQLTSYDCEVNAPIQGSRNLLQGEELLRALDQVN
# Procedure, shortened: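 Fluorescence intensity of capillary-separated, 6-FAM-labelled reporter amplicons gives mRNA induction in HepG2 cells carrying transfected cis-promoter reporter units; cells exposed 24 h, responses fitted up or down from DMSO.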
# [2] = molecular target: Hepatocyte nuclear factor 6 (Homo sapiens) (UniProt Q9UBC0); test: ATG_HNF6_CIS: Attagene CIS-FACTORIAL HepG2 Assay for human Hepatocyte Nuclear Factor 6 (HNF6) (AID 2282952); details: HepG2 Attagene cis-factorial HNF6 reporter transcription; actives raise or lower the signal
# Hepatocyte nuclear factor 6 (Homo sapiens), sequence (Q9UBC0 whole entry, looked up, the tested form may be a part): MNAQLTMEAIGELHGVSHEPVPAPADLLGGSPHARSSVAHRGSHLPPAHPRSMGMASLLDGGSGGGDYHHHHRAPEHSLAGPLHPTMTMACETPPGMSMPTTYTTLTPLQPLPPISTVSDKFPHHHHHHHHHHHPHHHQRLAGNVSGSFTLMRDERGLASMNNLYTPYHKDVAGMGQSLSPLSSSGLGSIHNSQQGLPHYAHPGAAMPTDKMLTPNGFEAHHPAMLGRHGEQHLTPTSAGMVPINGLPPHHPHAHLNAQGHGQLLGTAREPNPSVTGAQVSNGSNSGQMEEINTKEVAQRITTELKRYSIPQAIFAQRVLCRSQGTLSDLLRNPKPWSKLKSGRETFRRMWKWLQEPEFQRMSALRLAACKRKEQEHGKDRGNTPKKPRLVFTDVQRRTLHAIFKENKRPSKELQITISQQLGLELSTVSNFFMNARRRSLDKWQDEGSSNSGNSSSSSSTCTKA
# Procedure, shortened: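 Reporter mRNA induction or loss in HepG2 after 24 h exposure; transient cis-MRTU transfection; fragments quantified by capillary electrophoresis; bidirectional analysis, DMSO as negative control.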
# [3] = molecular target: Heat shock factor protein 1 (Homo sapiens) (UniProt Q00613); test: ATG_HSE_CIS: Attagene CIS-FACTORIAL HepG2 Assay for human Heat Shock Transcription Factor 1 (HSE) (AID 2282953); details: HepG2 HSE cis-reporter, Attagene RNA transcription; actives raise or lower the signal
# Heat shock factor protein 1 (Homo sapiens), sequence (Q00613 whole entry, looked up): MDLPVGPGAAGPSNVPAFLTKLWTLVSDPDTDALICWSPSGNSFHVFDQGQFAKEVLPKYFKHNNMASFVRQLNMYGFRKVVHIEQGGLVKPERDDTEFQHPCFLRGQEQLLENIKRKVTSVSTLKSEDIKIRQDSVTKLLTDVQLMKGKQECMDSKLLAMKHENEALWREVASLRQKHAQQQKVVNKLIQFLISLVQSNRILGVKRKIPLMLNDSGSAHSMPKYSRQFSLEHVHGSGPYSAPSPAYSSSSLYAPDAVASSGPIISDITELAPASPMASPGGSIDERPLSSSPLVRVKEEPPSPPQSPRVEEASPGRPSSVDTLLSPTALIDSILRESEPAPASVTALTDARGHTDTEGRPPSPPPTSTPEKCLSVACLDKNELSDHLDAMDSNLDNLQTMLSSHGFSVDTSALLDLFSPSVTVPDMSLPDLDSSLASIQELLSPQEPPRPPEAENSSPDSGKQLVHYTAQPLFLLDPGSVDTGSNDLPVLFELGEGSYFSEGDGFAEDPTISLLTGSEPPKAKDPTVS
# Procedure, shortened: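 Endogenous transcription factor activity in transiently transfected HepG2, read as reporter mRNA by RT-PCR with fluorescent capillary electrophoresis after 24 h. Gain or loss of signal fitted versus DMSO baseline.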
# [4] = ATG_MRE_CIS: Attagene CIS-FACTORIAL HepG2 Assay for human Metal Responsive Element (MRE) (AID 2282954); details: HepG2 MRE cis-reporter transcription, Attagene multiplex; actives raise or lower the signal
# Procedure, shortened: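 HepG2 cells transiently transfected with cis-element-driven reporter units; mRNA measured 24 h after dosing. Reporter transcripts quantified by RT-PCR, FAM labelling, HpaI digestion and capillary electrophoresis; bidirectional fit versus DMSO.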
# [5] = ATG_PBREM_CIS: Attagene CIS-FACTORIAL HepG2 Assay for human Phenobarbital-responsive Enhancer Module (PBREM) (AID 2282955); details: HepG2 PBREM cis-reporter, Attagene multiplexed transcription; actives raise or lower the signal
# Procedure, shortened: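 Cells were transfected with cis-element reporter units and treated for 24 h, after which RNA was extracted and reporter transcripts measured by RT-PCR and capillary electrophoresis.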
# [6] = molecular target: Paired box protein Pax-6 (Homo sapiens) (UniProt P26367); test: ATG_Pax6_CIS: Attagene CIS-FACTORIAL HepG2 Assay for human Paired Box 6 (PAX6) (AID 2282956); details: HepG2 CIS-FACTORIAL PAX6 reporter transcription, RNA readout; actives raise or lower the signal
# Paired box protein Pax-6 (Homo sapiens), sequence (P26367 whole entry, looked up): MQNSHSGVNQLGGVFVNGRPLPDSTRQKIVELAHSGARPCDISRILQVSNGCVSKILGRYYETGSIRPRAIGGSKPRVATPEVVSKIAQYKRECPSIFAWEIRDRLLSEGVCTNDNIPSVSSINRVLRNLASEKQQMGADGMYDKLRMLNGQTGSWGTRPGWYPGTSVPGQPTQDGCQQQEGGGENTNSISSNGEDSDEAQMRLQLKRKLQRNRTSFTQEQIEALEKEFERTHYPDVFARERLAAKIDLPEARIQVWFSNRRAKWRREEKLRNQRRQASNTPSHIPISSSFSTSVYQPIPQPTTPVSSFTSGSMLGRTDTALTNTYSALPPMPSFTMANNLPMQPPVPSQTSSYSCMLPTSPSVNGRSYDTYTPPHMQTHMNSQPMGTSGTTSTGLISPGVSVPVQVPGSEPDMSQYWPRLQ
# Procedure, shortened: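 After twenty-four hours of chemical exposure, transfected HepG2 cells are harvested for RNA. Cis-promoter reporter transcripts are amplified, fluorescently labelled and sized by capillary electrophoresis, with gain and loss of signal scored against DMSO.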
# [7] = ATG_PXRE_CIS: Attagene CIS-FACTORIAL HepG2 Assay for human Pregnane X Receptor Element (PXRE) (AID 2282957); details: HepG2 Attagene CIS-FACTORIAL PXRE reporter, mRNA; actives raise or lower the signal
# Procedure, shortened: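 Transiently transfected HepG2 cells were dosed and incubated for 24 h. RNA was then isolated, DNase-treated, reverse-transcribed and reporter sequences amplified. Labeled, HpaI-digested fragments were quantified by capillary electrophoresis against DMSO.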
# [8] = ATG_Sox_CIS: Attagene CIS-FACTORIAL HepG2 Assay for human SRY-box transcription factor (SOX) (AID 2282960); details: HepG2 Attagene cis-factorial SOX reporter, mRNA; actives raise or lower the signal
# Procedure, shortened: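 Measures mRNA induction of a SOX1-associated reporter in HepG2 after 24 h dosing. Fluorescently labelled RT-PCR fragments are separated by capillary electrophoresis, and gain or loss relative to DMSO control is fitted.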
# [9] = ATG_PPRE_CIS: Attagene CIS-FACTORIAL HepG2 Assay for human Peroxisome Proliferator-activated Response Element (PPRE) (AID 2282958); details: HepG2 PPRE cis-element reporter, Attagene transcription factor profiling; actives raise or lower the signal
# Procedure, shortened: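 In this cell-based multiplex, a PPRE cis element drives a reporter sequence in transiently transfected HepG2 cells. Following 24 h treatment, labeled cDNA amplicons are sized and quantified by capillary electrophoresis, with DMSO defining baseline.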
# [10] = ATG_RORE_CIS: Attagene CIS-FACTORIAL HepG2 Assay for human RAR-related Orphan Receptor Element (RORE) (AID 2282959); details: HepG2 Attagene cis-factorial RORE reporter, mRNA; actives raise or lower the signal
# Procedure, shortened: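 Endogenous factor activity at a cis response element is read as reporter transcript levels in HepG2 cells, 24 h post-dose. Transcripts are quantified by RT-PCR with capillary electrophoresis, and data fitted in both directions against DMSO.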
compound,measurement,setting,value
CC(C)N(C(=O)CCl)c1ccccc1,AC50,[1],8.65 µM (active)
same,outcome,[2],inactive
same,AC50,[3],52.4 µM (active)
same,AC50,[4],44.6 µM (active)
same,outcome,[5],inactive
same,AC50,[6],53.6 µM (active)
same,outcome,[7],inactive
same,AC50,[8],48.2 µM (active)
O=C(NC(=O)c1c(F)cccc1F)Nc1ccc(Cl)cc1,outcome,[1],inactive
same,outcome,[2],inactive
same,outcome,[3],inactive
same,outcome,[4],inactive
same,outcome,[5],inactive
same,outcome,[6],inactive
same,outcome,[7],inactive
same,outcome,[9],inactive
same,outcome,[8],inactive
CCOC(=O)CC(=O)CCl,outcome,[1],inactive
same,outcome,[2],inactive
same,AC50,[3],146 µM (active)
same,AC50,[4],26 µM (active)
same,outcome,[5],inactive
same,AC50,[6],27.4 µM (active)
same,outcome,[7],inactive
same,outcome,[10],inactive
same,AC50,[8],26.2 µM (active)
O=S(=O)(F)C(F)(F)C(F)(F)C(F)(F)C(F)(F)F,outcome,[1],inactive
same,outcome,[2],inactive
same,outcome,[3],inactive
same,outcome,[4],inactive
same,outcome,[5],inactive
same,outcome,[6],inactive
same,outcome,[7],inactive
same,outcome,[9],inactive
same,outcome,[8],inactive
CC(C)(C)c1ccc(CCOc2ncnc3ccccc23)cc1,outcome,[1],inactive
same,outcome,[2],inactive
same,outcome,[3],inactive
same,outcome,[4],inactive
same,outcome,[5],inactive
same,outcome,[6],inactive
same,AC50,[7],34.7 µM (active)
same,outcome,[10],inactive
same,outcome,[8],inactive
Clc1cccc(Cl)c1,outcome,[1],inactive
same,outcome,[2],inactive
same,outcome,[3],inactive
same,outcome,[4],inactive
same,outcome,[5],inactive
same,outcome,[6],inactive
same,outcome,[7],inactive
same,outcome,[9],inactive
same,outcome,[8],inactive
ClCCN1CCOCC1,outcome,[1],inactive
same,outcome,[2],inactive
same,outcome,[3],inactive
same,outcome,[4],inactive
same,outcome,[6],inactive
same,outcome,[7],inactive
same,outcome,[9],inactive
same,outcome,[10],inactive
same,outcome,[8],inactive
CN(N=O)c1ccc([N+](=O)[O-])cc1,outcome,[1],inactive
same,outcome,[2],inactive
same,outcome,[3],inactive
same,outcome,[4],inactive
same,outcome,[5],inactive
same,outcome,[6],inactive
same,AC50,[7],18.6 µM (active)
same,outcome,[9],inactive
same,outcome,[8],inactive
O=c1[nH]c(=O)n(Cl)c(=O)n1Cl,outcome,[1],inactive
same,outcome,[2],inactive
same,outcome,[3],inactive
same,outcome,[4],inactive
same,outcome,[6],inactive
same,AC50,[7],52.5 µM (active)
same,outcome,[7],inactive
same,outcome,[8],inactive
Nc1nc(N)nc(Cl)n1,outcome,[1],inactive
same,outcome,[2],inactive
same,outcome,[3],inactive
same,outcome,[4],inactive
same,outcome,[5],inactive
same,outcome,[6],inactive
same,outcome,[7],inactive
same,outcome,[10],inactive
same,outcome,[8],inactive
CC(C)=CC1C(C(=O)OCc2cccc(Oc3ccccc3)c2)C1(C)C (stereo unspecified),outcome,[1],inactive
same,outcome,[2],inactive
same,outcome,[3],inactive
same,outcome,[4],inactive
same,outcome,[5],inactive
same,outcome,[6],inactive
same,AC50,[7],3.43 µM (active)
same,outcome,[10],inactive
same,outcome,[8],inactive
CC(c1ccc(O)cc1)c1ccc(O)cc1,outcome,[1],inactive
same,outcome,[2],inactive
same,AC50,[3],168 µM (active)
same,AC50,[4],100 µM (active)
same,outcome,[5],inactive
same,outcome,[6],inactive
same,AC50,[7],27.6 µM (active)
same,outcome,[10],inactive
same,outcome,[8],inactive
ClCc1ccccc1Cl,outcome,[1],inactive
same,AC50,[2],100 µM (active)
same,AC50,[3],164 µM (active)
same,outcome,[4],inactive
same,outcome,[5],inactive
same,AC50,[6],100 µM (active)
same,AC50,[7],38.3 µM (active)
same,outcome,[10],inactive
same,AC50,[8],120 µM (active)
O=C(NC(=O)c1c(F)cccc1F)Nc1cc(Cl)c(OC(F)(F)C(F)C(F)(F)F)cc1Cl (stereo unspecified),outcome,[1],inactive
same,outcome,[2],inactive
same,outcome,[3],inactive
same,outcome,[4],inactive
same,outcome,[5],inactive
same,outcome,[6],inactive
same,outcome,[7],inactive
same,outcome,[10],inactive
same,outcome,[8],inactive
Oc1cccc(-c2ccccc2)c1,outcome,[1],inactive
same,outcome,[2],inactive
same,outcome,[3],inactive
same,outcome,[4],inactive
same,outcome,[5],inactive
same,outcome,[6],inactive
same,AC50,[7],27.2 µM (active)
same,outcome,[9],inactive
same,outcome,[8],inactive
CCOc1cc(C=O)ccc1O,outcome,[1],inactive
same,outcome,[2],inactive
same,outcome,[3],inactive
same,outcome,[4],inactive
same,outcome,[5],inactive
same,outcome,[6],inactive
same,outcome,[7],inactive
same,outcome,[10],inactive
same,outcome,[8],inactive
CN(N=O)C(N)=O,outcome,[1],inactive
same,outcome,[2],inactive
same,outcome,[3],inactive
same,outcome,[4],inactive
same,outcome,[5],inactive
same,outcome,[6],inactive
same,outcome,[7],inactive
same,outcome,[10],inactive
same,outcome,[8],inactive
CCNc1nc(NCC)nc(SC)n1,outcome,[1],inactive
same,outcome,[2],inactive
same,outcome,[3],inactive
same,outcome,[4],inactive
same,outcome,[5],inactive
same,outcome,[6],inactive
same,AC50,[7],27.9 µM (active)
same,outcome,[10],inactive
same,outcome,[8],inactive
O=CCCl,AC50,[1],55 µM (active)
same,AC50,[2],32.6 µM (active)
same,AC50,[3],48.6 µM (active)
same,AC50,[4],43.2 µM (active)
same,AC50,[5],25.2 µM (active)
same,AC50,[6],42.5 µM (active)
same,AC50,[7],37.2 µM (active)
same,outcome,[10],inactive
same,outcome,[8],inactive
O=NN1CCOCC1,outcome,[1],inactive
same,outcome,[2],inactive
same,outcome,[3],inactive
same,outcome,[4],inactive
same,outcome,[6],inactive
same,AC50,[7],69.6 µM (active)
same,outcome,[9],inactive
same,outcome,[10],inactive
Nc1ccc(-c2ccccc2)cc1,outcome,[1],inactive
same,outcome,[2],inactive
same,outcome,[3],inactive
same,AC50,[4],56.8 µM (active)
same,outcome,[5],inactive
same,outcome,[6],inactive
same,AC50,[7],30.1 µM (active)
same,outcome,[10],inactive
same,outcome,[8],inactive
CCC[CH2][Sn]([CH2]CCC)([CH2]CCC)[CH2]CCC,outcome,[1],inactive
same,outcome,[2],inactive
same,AC50,[3],17.1 µM (active)
same,outcome,[4],inactive
same,AC50,[5],2.9 µM (active)
same,AC50,[6],11.1 µM (active)
same,AC50,[7],18.3 µM (active)
same,AC50,[9],2.2 µM (active)
same,AC50,[8],11.1 µM (active)
Cc1cc(SCc2sc(-c3ccc(C(F)(F)F)c(F)c3)nc2C)ccc1OCC(=O)O,AC50,[1],17.2 µM (active)
same,outcome,[2],inactive
same,AC50,[3],50.9 µM (active)
same,AC50,[4],24.5 µM (active)
same,outcome,[5],inactive
same,AC50,[6],33.4 µM (active)
same,AC50,[7],1.32 µM (active)
same,AC50,[10],8.36 µM (active)
CCOP(=O)(OCC)OC(=CCl)c1ccc(Cl)cc1Cl,outcome,[1],inactive
same,outcome,[2],inactive
same,outcome,[3],inactive
same,outcome,[4],inactive
same,AC50,[5],6.62 µM (active)
same,outcome,[6],inactive
same,AC50,[7],0.754 µM (active)
same,outcome,[9],inactive
same,outcome,[8],inactive
CNC(=O)O/N=C/C(C)(C)S(C)(=O)=O,outcome,[1],inactive
same,outcome,[2],inactive
same,outcome,[3],inactive
same,outcome,[4],inactive
same,outcome,[5],inactive
same,outcome,[6],inactive
same,outcome,[7],inactive
same,outcome,[10],inactive
same,outcome,[8],inactive
Clc1cc(C(Cl)(Cl)Cl)cnc1Cl,AC50,[1],9 µM (active)
same,outcome,[2],inactive
same,outcome,[3],inactive
same,AC50,[4],9.1 µM (active)
same,AC50,[6],8.8 µM (active)
same,AC50,[7],8.47 µM (active)
same,outcome,[9],inactive
same,outcome,[10],inactive
same,outcome,[8],inactive
c1ccc(-c2cccc(-c3ccccc3)c2)cc1,outcome,[1],inactive
same,outcome,[2],inactive
same,outcome,[3],inactive
same,outcome,[4],inactive
same,outcome,[6],inactive
same,AC50,[7],11.3 µM (active)
same,outcome,[10],inactive
same,outcome,[8],inactive
C=C(C)C(=O)OCC(CC)CCCC (stereo unspecified),outcome,[1],inactive
same,outcome,[2],inactive
same,outcome,[3],inactive
same,outcome,[4],inactive
same,outcome,[6],inactive
same,outcome,[7],inactive
same,outcome,[10],inactive
same,outcome,[8],inactive
